Assay [1] deals with Cytochrome P450 3A4 (Homo sapiens) (UniProt P08684). Kind of assay: Cytochrome P450 family 3 subfamily A member 4 (CYP3A4) small molecule antagonists: luciferase qHTS assay (AID 1645841; active = well fitted curve in the direction sought with a large enough effect in the repeat runs; an effect the other way counts as inactive or inconclusive; also: nearly all actives have a fitted effect of over 45% in size). In outline:
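Luminescent CYP3A4 activity readout: compounds plus enzyme-substrate mix 10 min at room temperature, reaction started with NADPH regenerating system for 1 h, stopped with detection reagent, read after 20 min. Ketoconazole served as control.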
On the technique in general: Quantitative high-throughput screening tests each substance at several concentrations.

Assay [2] deals with Calcium and integrin-binding protein 1 (Homo sapiens) (UniProt Q99828). Kind of assay: Primary qHTS for Identification of Calcium Integrin Binding Protein 1 (CIB1) Competitor (AID 1508620).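 Also: GST tagged CIB1 binding a fluorescein labelled alphaIIb integrin peptide tracer; top concentration of the series differs between compounds.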 In outline:
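CIB1-GST (1 uM final) and compound incubated 15 min at room temperature before adding FITC-alphaIIb peptide tracer (100 nM final). Competition for binding read by fluorescence polarization (ex 480, em 540) after another 15 min at room temperature.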

Assay [3] is described as follows: Primary qHTS for small molecule stabilizers of the endoplasmic reticulum resident proteome: Secreted ER Calcium Modulated Protein (SERCaMP) assay (AID 1508630). In outline:
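GLuc-SERCaMP-expressing SH-SY5Y cells, pretreated 16 h with compound, are challenged with thapsigargin to empty ER calcium stores; after 4 h, coelenterazine is added directly to the medium and luminescence is imaged.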

Assay [4] addresses Cytochrome P450 2C9 (Homo sapiens) (UniProt P11712). Kind of assay: Cytochrome P450 family 2 subfamily C member 9 (CYP2C9) small molecule antagonists: luciferase biochemical (cell-free) qHTS assay (AID 1645842; active = well fitted curve in the direction sought with a large enough effect in the repeat runs; an effect the other way counts as inactive or inconclusive; also: nearly all actives have a fitted effect of over 55% in size; also: potency is read from the fitted curve at half-maximal effect). In outline:
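Luminescence, after 20 min with luciferin detection reagent, reflected CYP2C9 turnover during a 1 h NADPH-driven reaction at 37C. Enzyme-substrate mix contained 0.4% bovine serum albumin and was preincubated with compound 10 min at room temperature.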

In assay [5] the target is Cytochrome P450 2D6 (Homo sapiens) (UniProt P10635). Kind of assay: Cytochrome P450 family 2 subfamily D member 6 (CYP2D6) small molecule antagonists: luciferase biochemical (cell-free) qHTS assay (AID 1645840; active = well fitted curve in the direction sought with a large enough effect in the repeat runs; an effect the other way counts as inactive or inconclusive; also: nearly all actives have a fitted effect of over 55% in size; also: potency is read from the fitted curve at half-maximal effect). The procedure, abridged:
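P450-Glo luminescent screen: recombinant CYP2D6 enzyme–proluciferin substrate mix preincubated with compound 10 min at room temperature, then NADPH regeneration added for 1 h at room temperature. Detection reagent added for 20 min; luciferin light read as relative luminescence units.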

Assay [6] is described as follows: Primary qHTS for inhibitors of nuclear receptor binding SET domain protein 2 (NSD2) in an isogenic RCH-ACV NSD2 p.E1099K mutant (9B) (AID 1645876). Also: nearly all actives have a fitted effect of over 70% in size. Also: potency is read from the fitted curve at half-maximal effect.
A short description of assay [7]: Primary qHTS for inhibitors of nuclear receptor binding SET domain protein 2 (NSD2) in an RCH-ACV wild type WT cells (2C) (AID 1645877). Also: nearly all actives have a fitted effect of over 70% in size. Also: potency is read from the fitted curve at half-maximal effect.

“And” between values parts separate entries of the source, which are not always exact repeats. Identical values can stand only once. Results filed as inconclusive are left out. Values without a mark were called inactive. The source made the active and inactive calls. Unless noted, calls follow the shape of the dose curve; as a rule, active = well fitted curve in the direction sought with a large enough effect; inconclusive = small, poorly fitted or top-dose-only effect, or another doubt; inactive = no such curve, though single readings can be large; an effect the other way counts as inactive or inconclusive.

Sequence of Calcium and integrin-binding protein 1 (Homo sapiens) (Q99828 whole entry, looked up): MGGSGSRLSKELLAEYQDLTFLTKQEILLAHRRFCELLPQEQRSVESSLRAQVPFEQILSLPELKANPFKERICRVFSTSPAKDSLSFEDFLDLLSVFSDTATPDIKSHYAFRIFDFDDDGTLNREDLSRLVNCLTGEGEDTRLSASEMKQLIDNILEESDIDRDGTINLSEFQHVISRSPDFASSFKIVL
Sequence of Cytochrome P450 2C9 (Homo sapiens) (P11712 whole entry, looked up): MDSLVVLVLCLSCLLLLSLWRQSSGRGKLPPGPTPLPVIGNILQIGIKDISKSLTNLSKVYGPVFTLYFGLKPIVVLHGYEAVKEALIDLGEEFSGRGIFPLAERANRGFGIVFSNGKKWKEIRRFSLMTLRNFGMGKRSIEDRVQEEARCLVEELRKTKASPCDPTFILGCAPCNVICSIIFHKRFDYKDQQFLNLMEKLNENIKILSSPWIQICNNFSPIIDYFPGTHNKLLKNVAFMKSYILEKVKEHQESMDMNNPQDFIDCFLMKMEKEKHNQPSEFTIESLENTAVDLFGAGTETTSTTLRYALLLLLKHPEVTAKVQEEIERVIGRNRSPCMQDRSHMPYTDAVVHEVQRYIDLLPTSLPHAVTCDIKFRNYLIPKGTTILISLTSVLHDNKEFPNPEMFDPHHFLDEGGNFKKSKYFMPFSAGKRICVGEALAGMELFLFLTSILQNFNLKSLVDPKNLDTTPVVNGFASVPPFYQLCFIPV
Sequence of Cytochrome P450 2D6 (Homo sapiens) (P10635 whole entry, looked up): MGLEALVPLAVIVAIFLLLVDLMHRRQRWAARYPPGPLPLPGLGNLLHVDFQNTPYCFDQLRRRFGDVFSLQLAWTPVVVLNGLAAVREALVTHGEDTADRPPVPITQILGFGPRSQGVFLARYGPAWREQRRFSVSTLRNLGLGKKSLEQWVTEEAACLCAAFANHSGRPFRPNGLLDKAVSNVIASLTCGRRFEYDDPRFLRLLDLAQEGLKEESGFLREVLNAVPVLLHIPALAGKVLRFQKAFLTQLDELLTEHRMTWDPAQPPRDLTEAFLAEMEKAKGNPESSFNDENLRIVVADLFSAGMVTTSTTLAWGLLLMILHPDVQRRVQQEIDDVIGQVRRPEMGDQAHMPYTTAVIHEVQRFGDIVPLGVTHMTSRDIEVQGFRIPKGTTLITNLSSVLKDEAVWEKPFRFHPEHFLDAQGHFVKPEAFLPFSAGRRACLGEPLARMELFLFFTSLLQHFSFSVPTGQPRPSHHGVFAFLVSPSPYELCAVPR
Sequence of Cytochrome P450 3A4 (Homo sapiens) (P08684 whole entry, looked up): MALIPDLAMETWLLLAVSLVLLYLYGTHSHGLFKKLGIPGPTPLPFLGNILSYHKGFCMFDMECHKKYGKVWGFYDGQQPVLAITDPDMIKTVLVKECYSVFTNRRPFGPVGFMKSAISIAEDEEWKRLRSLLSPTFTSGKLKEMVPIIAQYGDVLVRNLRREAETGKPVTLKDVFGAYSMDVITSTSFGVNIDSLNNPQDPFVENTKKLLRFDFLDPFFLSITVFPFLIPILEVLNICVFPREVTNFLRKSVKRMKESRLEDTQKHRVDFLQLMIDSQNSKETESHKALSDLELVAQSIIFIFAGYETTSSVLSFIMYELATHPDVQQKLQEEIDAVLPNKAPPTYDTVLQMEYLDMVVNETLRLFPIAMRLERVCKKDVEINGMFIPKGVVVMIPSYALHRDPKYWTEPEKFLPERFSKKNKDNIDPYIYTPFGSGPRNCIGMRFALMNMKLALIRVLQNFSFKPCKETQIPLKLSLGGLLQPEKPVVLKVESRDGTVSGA

Regarding `COc1c(OCCCN2CCOCC2)ccc2c3n(c(=NC(=O)c4cnc(N)nc4)nc12)CCN3`, the outcome in assay [1] was inactive.
Take `Cc1c(Cn2c(C)nc3c(C(=O)O)cc(N4CCOCC4)cc32)cccc1C(F)(F)F`: in assay [2], the result was inactive. In addition, the Potency entry in assay [3] and in assay [4] was “inactive” throughout.
On to `O=C(Nc1ncc(-c2cc(C(F)F)nn2-c2c(Cl)cccc2Cl)s1)C1CC1`, for which the outcome in assay [2] was inactive. For the same compound, the Potency entry in assay [3] is “inactive”. Further, the Potency in assay [5] is 10.7 µM (active); in assay [4], 6.74 µM (active); in assay [6], 934 nM (active); in assay [7], 417 nM (active).
On to `CN(C)CC(C)(C)CNc1nn2c(-c3ccccc3)nnc2cc1C1CCC1`, for which the result in assay [2] was inactive. Moreover, the Potency result in assay [3], in assay [6] and in assay [7] was “inactive” each time. Moreover, the Potency in assay [5] was 2.13 µM (active); in assay [4] it was 8.49 µM (active).
Consider `CCNC(=O)Nc1ccc2ncc(Nc3ccc(C)cc3)nc2n1`, for which, in assay [2], the outcome was inactive. Also, the Potency entry in assay [3], in assay [5], in assay [4], in assay [6] and in assay [7] was “inactive” in each case.
Turning to `Cc1ccc2nc(NC(=O)CSc3nc4c(c(=O)n3-c3ccccc3)SCC4)sc2c1`, the result in assay [2] was inactive. In addition, the Potency result in assay [3], in assay [5], in assay [4], in assay [6] and in assay [7] was “inactive” in each case.
As to `CC(C)c1cc(C(=O)N2Cc3ccc(CN4CCN(C)CC4)cc3C2)c(O)cc1O`, the result in assay [2] was inactive. Moreover, the Potency result in assay [3] and in assay [5] was “inactive” each time. Further, the Potency in assay [4] is 12 µM (active); in assay [6], 115 nM (active) and 148 nM (active); in assay [7] it was 129 nM (active) and 166 nM (active).
As for `Cc1c(CN2CCN(S(C)(=O)=O)CC2)sc2c(N3CCOCC3)nc(-c3cnc(N)nc3)nc12`, the outcome in assay [2] was inactive. In addition, the Potency entry in assay [3] and in assay [5] was “inactive” each time. Moreover, the Potency in assay [4] is 10.7 µM (active); in assay [6] it was 29 nM (active) and 74.2 nM (active); in assay [7], 32.5 nM (active) and 118 nM (active).
`CS(=O)(=O)c1ccc(-c2cnc(N)c(C(=O)Nc3ccccc3)n2)cc1`: in assay [2], the result was inactive. In addition, the Potency result in assay [3] and in assay [5] was “inactive” each time. Further, the Potency in assay [4] was 12 µM (active); in assay [6] it was 2630 nM (active); in assay [7], 2630 nM (active).
In the case of `CC(C)CC(=O)Nc1n[nH]c2c1CN(C(=O)C1CCN(C)CC1)C2(C)C`, the outcome in assay [2] was inactive. Also, the Potency result in assay [3], in assay [5] and in assay [4] was “inactive” in each case. Besides, the Potency is 129 nM (active) and 662 nM (active) in assay [6]; 580 nM (active) and 590 nM (active) in assay [7].
`Cn1c2cc(S(C)=O)sc2c2cnn(Cc3cccc(N)c3)c(=O)c21` (stereo not given): in assay [2], the result was inactive. In assay [3], the Potency result was “inactive”. Also, the Potency in assay [4] is 19 µM (active).
